# Source: PubChem BioAssay (The Scripps Research Institute Molecular Screening Center)
# Rows were chosen to be rich in hits. Some 3.5% of all compounds tested hit in one or more screens of this group.
# GPR151 activ – activators of human GPR151, primary screen, cell-based, PathHunter beta-arrestin, luminescence; G-protein coupled receptor 151 (Homo sapiens), Q8TDV0; 1% of 650,000 active; PathHunter beta-arrestin GPR151 cells; activation, % at 11.2 µM; in the data active = activation above about 4.9%;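 also: 0% = median of compound wells and 100% = cells with positive control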
# MITF primary – MITF inhibitors, primary screen, biochemical, AlphaScreen, human; inhibition, % at 2.6 µM; AlphaScreen MITF homodimerization, bead proximity signal; 0.91% of 650,000 active; in the data active = inhibition above about 50%;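 also: 0% = vehicle wells with protein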
# FBW7 activator – FBW7 E3 ligase activators, primary screen, biochemical, AlphaScreen, human; F-box/WD repeat-containing protein 7 (Homo sapiens), Q969H0; AlphaScreen FBW7–phospho-cyclin E peptide binding, activator screen; normalized activity (activation), % at 26.1 µM; 0.13% of 650,000 active; AID 1259310, 2017; in the data active = normalized activity above about 1.9%;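 also: purified mutant Fbw7 with reduced substrate affinity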
# TEAD-YAP block – TEAD-YAP interaction inhibition, primary screen, TEAD-YAP interaction inhibitor project, luminescence, HEK-TIYL cells. TEAD-Gal4/YAP UAS-luciferase luminescence. inhibition, % at 9.12 µM. 1.4% of 640,000 active. AID 1259422, 2018; in the data active = inhibition above about 32%;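 also: 0% = median of test compound wells and 100% = reference inhibitor wells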
# GPR151 confirm – GPR151 activators, triplicate retest, confirmation, cell-based, PathHunter beta-arrestin, luminescence; shares compounds with GPR151 activ; GPR151 PathHunter beta-arrestin cells, 90 min; % of EA-reagent control over plate median; activation, % at 11.2 µM; 6,700 tested, under 10 active;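 active = mean percent activation across replicates above the confirmation screen cutoff of 4.91%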
# GPR119 ag – GPR119 activators in beta-arrestin cells, counter-screen for GPR151 activator project, cell-based, PathHunter beta-arrestin, luminescence, triplicate; activation, % at 11.2 µM; AID 1508611, 2020; shares compounds with GPR151 activ; 90 min; 0 = compound-well median, 100 = enzyme-acceptor control; 0.3% of 6,700 active;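 active = mean percent activation in the counterscreen above 29.09%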;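 also: counterscreen on off-target GPR119 to flag nonselective hits from the GPR151 activator screen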
# Target sequence (Q8TDV5 whole entry, looked up): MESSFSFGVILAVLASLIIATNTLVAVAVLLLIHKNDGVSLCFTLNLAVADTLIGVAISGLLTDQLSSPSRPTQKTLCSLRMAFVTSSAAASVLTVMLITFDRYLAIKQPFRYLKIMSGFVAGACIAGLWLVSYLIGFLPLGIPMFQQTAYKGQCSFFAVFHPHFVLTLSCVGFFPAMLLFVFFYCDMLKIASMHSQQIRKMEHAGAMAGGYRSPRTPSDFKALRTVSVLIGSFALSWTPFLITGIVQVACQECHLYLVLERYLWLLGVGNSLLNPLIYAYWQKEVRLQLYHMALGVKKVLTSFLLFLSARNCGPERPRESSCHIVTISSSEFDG
# * marks the source's active call; other numbers are inactive results; · = not tested or not shown; ! = a repeat was not active.
SMILES,GPR151 activ,MITF primary,FBW7 activator,TEAD-YAP block,GPR151 confirm,GPR119 ag
COC(=O)CN1C(=O)S/C(=C/c2ccc(OCC(=O)O)cc2)C1=O,9.8*,13,0,8,1,5
COc1cccc(/C=N/NC(=O)c2[nH]nc(-c3ccccc3)c2C)c1O,7.6*,25,0,10,0,-13
O=C(Nc1ccccc1)OCC1CCCO1 (stereo not drawn),11*,3,0,-35,0,-5
COc1ccccc1NC(=O)CSc1nnc(CCNC(=O)c2ccc(C)cc2)n1C,6.1*,12,0,-1,1,4
O=Cc1ccccc1OC(=O)c1cc2ccccc2oc1=O,-1,-5,0,-28,·,·
Cn1c2c(c(=O)n(C)c1=O)C(c1ccc(Cl)cc1)C1=C(CC(C)(C)CC1=O)N2 (stereo not drawn),5.5*,-5,0,-2,1,4
COc1nc(S(=O)(=O)c2ccc(C)cc2)c(Cl)s1,1,6,0,5,·,·
CCOc1ccc(-c2nc3s/c(=C\c4ccccc4F)c(=O)n3n2)cc1,11*,0,0,-5,0,4
CC1=CC(C)(C)N2C(=O)C(=O)c3cccc1c32,-1,-4,0,-10,·,·
CCN1CCN(C(=O)C(c2ccccc2)c2ccccc2)CC1,-2,-4,0,2,·,·
COc1ccc(Cl)cc1NC(=O)CSc1nc(=O)n2ccccc2n1,5.7*,5,0,3,0,-15
COc1ccc(S(=O)(=O)NNC(=S)NCC2CCCO2)c(OC)c1 (stereo not drawn),5.0*,1,0,-1,-1,-10
Nc1c(-c2nc(-c3ccc(Cl)cc3)no2)nnn1-c1ccccc1,0,17,0,4,·,·
Cn1nccc1C(=O)N1CCC[C@@H]2CN(Cc3ccc(F)cc3)CC[C@H]21,0,11,0,-1,·,·
CCOC(=O)c1c(NC(=O)CSc2n[nH]c(-c3ccccc3)n2)sc(C(C)=O)c1C,2,6,0,4,·,·
CCC(C)n1c(=N)c(C(=O)NC2CCCCC2)cc2c(=O)n3cccc(C)c3nc21 (stereo not drawn),5.2*,6,0,5,0,-6
O=C(CCC(=O)c1ccc(F)cc1)Nc1ccc(C(=O)O)cc1,1,12,1,12,·,·
CCOc1ccc(/C=N/NC(=O)c2ccccn2)cc1OC,6.8*,14,0,-43,0,-3
O=C(Nc1ccc2c(c1)OCO2)c1ccnc(NCCN2CCOCC2)c1,7.1*,7,0,-18,0,-7
Cc1cc(Nc2ccc(Oc3ccccc3)cc2)nc(NCCCN2CCCC2=O)n1,6.8*,5,0,15,-1,3
CCC(C)NC(=O)CSc1nc2ccccc2c(=O)n1CCCN1CCCCC1CC (stereo not drawn),1,-5,0,1,·,·
COc1ccc(Br)cc1CN1CCCC(C)C1 (stereo not drawn),1,-17,0,14,·,·
O=C(CSc1nnnn1-c1ccc(F)cc1)NCc1ccccc1C(=O)O,10*,16,0,-1,0,2
COc1cccc(N2CCN(c3cc(C)nc4ncnn34)CC2)c1,-1,0,0,14,·,·
CCn1c(SCC(=O)c2ccccc2)nnc1C(C)C,13*,-9,0,-15,1,9
SMILES,GPR151 activ,MITF primary,FBW7 activator,TEAD-YAP block,GPR151 confirm,GPR119 ag
CCOC(=O)CCc1c(C)nc2nc(CNC(=O)c3ccccc3)nn2c1C,5.2*,-7,0,0,0,-2
C=CCNC(=O)CSc1nc2cc(C)ccc2cc1C#N,0,-9,0,-4,·,·
c1ccc(N2CCN(c3nnc(SCc4ccccn4)s3)CC2)cc1,5.4*,-3,0,-40,-1,-9
Cc1cccc(C)c1-n1c(=S)sc2c(=O)n(-c3ccccc3)c(SCC(=O)c3ccccc3)nc21,6.1*,-10,0,-3,0,-2
CCOC(=O)COc1ccc2c(=O)c(Oc3cccc(OC)c3)coc2c1,5.3*,2,0,3,2,6
CC1CCc2cc(F)ccc2N1C(=O)CN1C(=O)c2ccccc2S1(=O)=O (stereo not drawn),1,-4,0,6,·,·
CC(=O)NC(NC(=O)c1ccc(Cl)cc1)C(Cl)Cl (stereo not drawn),6.9*,12,1,11,0,8
Cc1cc(Cl)n(-c2ccc([N+](=O)[O-])cc2)n1,-1,4,0,7,·,·
CC[n+]1ccc(/C=C2\C=Cc3ccc(C)cc3N2C)cc1,1,2,0,-1,·,·
Cc1nc2ccccc2c2nc3ccccc3n12,1,-3,0,-2,·,·
CCOCCCNC(=O)c1ccc(OC(C)=O)cc1,6.8*,13,0,-2,0,-16
CC(C)Oc1ccccc1/C=C1/SC(N2CCN(C)CC2)=NC1=O,-1,-7,0,-8,·,·
COc1ccc(C2C(C(=O)N(C)CCc3ccccn3)c3ccccc3C(=O)N2Cc2ccc(F)cc2)cc1 (stereo not drawn),0,-3,0,9,·,·
O=C(c1cscn1)N1C2CCC1CC(c1ccc(F)cc1)C2 (stereo not drawn),0,8,0,5,·,·
COCC(=O)N1CCN(CC(=O)c2ccco2)CC1,4.9*,9,0,5,0,-7
c1ccc(CN2CCC(=NNc3nc4ccccc4[nH]3)CC2)cc1,-1,43,0,-11,·,·
CC(=O)c1cccc(CN2CCCC(CNC(=O)c3cccs3)C2)c1 (stereo not drawn),10*,-2,0,3,0,-14
COc1ccc(/C=C2\C(=O)NC(=O)N(c3ccccc3OC)C2=O)cc1,4.9*,-4,0,-3,0,10
O=C(O)c1cc2cc([N+](=O)[O-])ccc2cc1O,0,12,0,2,·,·
COCCCN1C(=O)C(=O)/C(=C(\O)c2ccc(C)cc2)C1c1ccc(F)cc1 (stereo not drawn),7.6*,12,0,2,0,-2
CNC(=O)CN1c2ccccc2C(C)(C)C12C=Cc1cc([N+](=O)[O-])ccc1O2 (stereo not drawn),2,12,0,6,·,·
CC(C)(c1ccccc1)c1ccc(OCCCNCCN)cc1,1,-2,0,9,·,·
